In all, about 52,000 compounds went through this assay and about 4,300 (8.3%) were called active. This is one part of a sample in which actives are shown more often than they occur. Unmarked numbers belong to inactive results. Cut-off read from the data, not from the text of the source: active = survival mostly below about 52% (no sharp cut-off); inactive = mostly above about 56%.
system: DeltatarO mutant; assay: growth inhibition of S. aureus wild type versus tarO mutant, primary screen, teichoic acid synthesis inhibitors, RN4220, OD600 (AID 463173); details: OD600, 18 h, active compounds read low, screened at 18.75 µg/mL (by protocol)

Question: For Cc1cccc(CNC(=O)Cn2nc(C)n3c(cc4cc(F)ccc43)c2=O)c1, which survival is on record?
Answer: 77%

Question: How did the survival turn out when COc1cccc(CNC(=O)CN2C(=O)COc3ccc(S(=O)(=O)Nc4ccccc4)cc32)c1 was run?
Answer: 77%

Question: With CCOC(=O)C1=C(CN2CCN(c3cccc(OC)c3)CC2)NC(=O)NC1c1ccc(OC)cc1 (configuration not stated) as the molecule, how does the survival read?
Answer: 88%

Question: Cc1cccc(-n2cc(-c3ccccc3)c3c(NC4CCCC4)ncnc32)c1 was tested. Which survival did it give?
Answer: 98%

Question: How did the survival turn out when CCOc1ccccc1NC(=O)Cn1c(=O)ccc2cc(S(=O)(=O)N3CCCC3)ccc21 was run?
Answer: 0% (active)

Question: Which survival does the source give for O=C(O)c1ccc(NC(=O)c2cc3ccccc3o2)cc1 here?
Answer: 59%

Question: How did the survival turn out when COc1ccc(OC)c(NC(=O)Cn2nc3c(cc2=O)CCCC3)c1 was run?
Answer: 57%

Question: Which survival does the source give for CNC(=O)Cc1nc2ccccc2[nH]1 here?
Answer: 87%

Question: CCOC(=O)c1noc2ncnc(N3CCN(c4ccccc4OC)CC3)c12 was tested. Which survival did it give?
Answer: 77%

Question: Which survival does the source give for CCN(C(=O)C1CCN(S(=O)(=O)c2ccc3c(c2)CCCN3C(C)=O)CC1)c1cccc(C)c1 here?
Answer: 88%

Question: With Cc1ccc(-c2nc3ccccc3n3c(-c4ccccc4)c4c(=O)n(C)c(=O)n(C)c4c23)cc1 as the molecule, how does the survival read?
Answer: 97%

Question: How did the survival turn out when COCCN(C(=O)c1ccccc1)c1nnc(-c2ccncc2)s1 was run?
Answer: 94%

Question: Cc1cc(C(=O)OC(C)C)ccc1-c1ccc(C=C(C#N)C#N)o1 was tested. Which survival did it give?
Answer: 104%

Question: CCCCN1C(=O)C(O)(CC(=O)c2ccc(C(C)(C)C)cc2)c2ccccc21 (configuration not stated) was tested. Which survival did it give?
Answer: 28%

Question: With COCCCn1c(-c2ccc(S(=O)(=O)N3CCOCC3)cc2)csc1=Nc1ccccc1 as the molecule, how does the survival read?
Answer: 52% (active)

Question: How did the survival turn out when COc1ccc(NC(=O)/C(C#N)=C/c2ccc(OCc3cc(=O)n4nc(C)sc4n3)cc2)cc1 was run?
Answer: 61%

Question: With Cc1cccc(NC(=O)CN2C(=O)C3(SCC(=O)N3c3ccccc3)c3ccccc32)c1 (configuration not stated) as the molecule, how does the survival read?
Answer: 123%

Question: Cc1c(-c2nc(-c3ccccc3)no2)nnn1-c1cccc(C(F)(F)F)c1 was tested. Which survival did it give?
Answer: 80%

Question: CCOc1ccccc1C(=O)N(C)c1ccccc1 was tested. Which survival did it give?
Answer: 92%

Question: With Cc1ccc(Cl)cc1N1CCN(C(=O)COCc2cc(-c3ccc4c(c3)OCO4)on2)CC1 as the molecule, how does the survival read?
Answer: 95%

Question: Which survival does the source give for CCc1ccc(-c2cc(C)no2)cc1S(=O)(=O)Nc1ccc(Cl)cn1 here?
Answer: 17% (active)

Question: With CCN(CC)S(=O)(=O)c1ccc2c(c1)c(=O)c(C(=O)NCc1ccccc1Cl)cn2C as the molecule, how does the survival read?
Answer: 61%

Question: Which survival does the source give for CCc1cccc(NC(=O)C2CCCN2S(=O)(=O)c2ccc3c(c2)n(C)c(=O)c(=O)n3C)c1 (configuration not stated) here?
Answer: 85%

Question: Which survival does the source give for COC(=O)CC(=O)CSc1nc(C)cc(C)c1C#N here?
Answer: 80%

Question: With O=C1COc2ccc(-c3cc(-c4ccc(F)cc4)c4c(n3)-c3cc(Cl)ccc3OC4)cc2N1 as the molecule, how does the survival read?
Answer: 88%

Question: Which survival does the source give for COc1ccc(-n2nc(C(=O)N3CCN(c4ccccc4OC)CC3)c3c4ccccc4n(C)c3c2=O)cc1Cl here?
Answer: 123%

Question: Which survival does the source give for CCc1ccc(Nc2nc(N)nc(CSc3nc4ccccc4s3)n2)cc1 here?
Answer: 21% (active)

Question: CCC(=O)Nc1nnc(S(=O)(=O)N2CCCCCC2)s1 was tested. Which survival did it give?
Answer: 89%

Question: With O=c1c2sccc2n(Cc2cc(=O)n3ccccc3n2)c(=O)n1-c1cc(F)ccc1F as the molecule, how does the survival read?
Answer: 69%

Question: Which survival does the source give for O=C(Nc1ccc(F)cc1F)C1CCN(S(=O)(=O)c2ccc3[nH]c(=O)ccc3c2)CC1 here?
Answer: 83%

Question: For N=c1n(CCN2CCCCC2)c2ccccc2n1CC(O)COc1ccc(Cl)cc1Cl (configuration not stated), which survival is on record?
Answer: -16% (active)

Question: COc1ccc(-c2nc3c(c(SCC(=O)Nc4cc(C)cc(C)c4)n2)Cc2c(CO)cnc(C)c2O3)cc1 was tested. Which survival did it give?
Answer: 80%

Question: How did the survival turn out when CCCOC(=O)c1cccc(Nc2nc(CCC)cc(=O)[nH]2)c1 was run?
Answer: 10% (active)

Question: For Cn1cc(-c2cc3n(n2)CCC(=O)N3CCCC(=O)NCc2ccccc2)c2ccccc21, which survival is on record?
Answer: 92%

Question: For CCOc1ccc(N2CC(c3nc4ccccc4n3CCCOc3ccccc3OC)CC2=O)cc1 (configuration not stated), which survival is on record?
Answer: 81%

Question: For CCOC(=O)c1cccc(NC(=O)Cn2c(CC(=O)N3CCCC3)nc3ccccc32)c1, which survival is on record?
Answer: 83%

Question: C#CCN1C(=O)C(O)(CC(=O)c2ccc(OC)c(OC)c2)c2cc(Br)ccc21 (configuration not stated) was tested. Which survival did it give?
Answer: 78%

Question: How did the survival turn out when Fc1ccc2c(c1)NC(c1ccncc1)=NC(c1cccs1)=N2 was run?
Answer: 30% (active)

Question: How did the survival turn out when COc1ccc(Br)cc1CNC(=O)CCC(=O)N1CCSc2ccccc21 was run?
Answer: 41% (active)

Question: For Cc1cc(C)cc(NC(=O)C2CCCN2S(=O)(=O)c2ccc3c(c2)CCCC(=O)N3)c1 (configuration not stated), which survival is on record?
Answer: 83%

Question: Cc1ccccc1Cn1ccn(-c2ccc(F)c(F)c2)c(=O)c1=O was tested. Which survival did it give?
Answer: 76%

Question: CC1CCCN(CNC(=O)c2ccccc2)C1 (configuration not stated) was tested. Which survival did it give?
Answer: 92%

Question: Which survival does the source give for Cc1ccc(C)c(Cn2c(C(C)NC(=O)c3ccccc3)nc3ccccc32)c1 (configuration not stated) here?
Answer: 88%

Question: How did the survival turn out when Cc1ccc(OC(=O)c2cc(-c3ccc4c(c3)OCCO4)on2)c(C)c1 was run?
Answer: -2% (active)

Question: For Cc1cccc(NC(=O)c2ccccc2)n1, which survival is on record?
Answer: 93%

Question: Which survival does the source give for O=C(NCCCc1ccccc1)c1ccc2c(c1)sc1nc(-c3ccc(F)cc3)cn12 here?
Answer: 44% (active)

Question: CC(C)c1ccc2c(c1)NC(c1ccncc1)=NC(c1cccs1)=N2 was tested. Which survival did it give?
Answer: 72%

Question: For COc1cccc(CN2C(=O)c3ccccc3Sc3ccc(C(=O)N(C)Cc4ccccc4)cc32)c1, which survival is on record?
Answer: 79%

Question: For CC(NCc1ccc2c(c1)n(C)c(=O)n2C)c1ccccc1 (configuration not stated), which survival is on record?
Answer: 94%

Question: For Cc1ccc(NC(=O)CSc2nnc(C)c(=O)[nH]2)cc1, which survival is on record?
Answer: 70%

Question: For CCc1ccc(CNC(=O)c2c3c(nc4ccccc24)C(=O)N(C2CCCCC2)C3)cc1, which survival is on record?
Answer: 37% (active)

Question: Which survival does the source give for CCN(CC)C(=O)c1c(NC(=O)c2ccccc2F)sc2c1CCC(C(C)(C)C)C2 (configuration not stated) here?
Answer: -8% (active)

Question: How did the survival turn out when Cn1c(SCc2ccc(F)cc2)nc2ccc(C(=O)NCc3cccc(Cl)c3)cc21 was run?
Answer: 56% (active)

Question: How did the survival turn out when COc1ccc(-c2noc(CSc3nnc(-c4ccncc4)n3-c3ccccc3)n2)cc1 was run?
Answer: 70%

Question: With Cc1cc(C)c2oc(-c3ccc(C)c(NC(=O)/C=C/c4ccco4)c3)nc2c1 as the molecule, how does the survival read?
Answer: 45% (active)

Question: Which survival does the source give for Cc1nc2cc(-c3cccc(F)c3)nn2c(C)c1CCC(=O)Nc1ccccc1C(N)=O here?
Answer: 61%

Question: N=c1n(CCO)c2ccccc2n1Cc1ccccc1F was tested. Which survival did it give?
Answer: 47% (active)

Question: Which survival does the source give for CCOc1cc(C(=O)Nc2ccc(-c3nc4ncccc4o3)cc2C)cc(OCC)c1OCC here?
Answer: 52% (active)

Question: With CCCCN(CC)CCCNC(=O)c1cc2c(=O)[nH]c3ccccc3c2n1C as the molecule, how does the survival read?
Answer: 90%

Question: How did the survival turn out when Cc1cccc(C2CC(=O)Nc3cc4c(cc32)OCO4)c1 (configuration not stated) was run?
Answer: 77%

Question: Which survival does the source give for O=C(Cn1c(=O)ccc2cc(S(=O)(=O)N3CCCC3)ccc21)NCc1ccc(Cl)cc1 here?
Answer: 102%

Question: O=C(Cn1c(C(=O)NCc2ccco2)cc2sccc21)c1ccccc1 was tested. Which survival did it give?
Answer: 92%

Question: Cc1ccc(NC(=O)CSc2ncc(-c3ccccc3)[nH]2)cc1 was tested. Which survival did it give?
Answer: 51%

Question: With O=C(CCNS(=O)(=O)c1ccc2c(c1)CCN2C(=O)C1CC1)N1CCN(c2cccc(Cl)c2)CC1 as the molecule, how does the survival read?
Answer: 122%

Question: CCCn1c2ccccc2c2cnn(CC(=O)NC(CCSC)C(=O)OC)c(=O)c21 (configuration not stated) was tested. Which survival did it give?
Answer: 124%

Question: With Cc1oc(-c2ccccc2F)nc1CS(=O)CC(=O)NC(C)C (configuration not stated) as the molecule, how does the survival read?
Answer: 89%

Question: How did the survival turn out when Clc1ccccc1Cc1cn2cc(-c3ccccc3)nc2s1 was run?
Answer: 63%

Question: With Cc1ccccc1Cn1c(CN2CCC(C(=O)NCCN(C)C)CC2)cc2ccccc21 as the molecule, how does the survival read?
Answer: 112%

Question: Cc1nnc(NC(=O)CSc2nccn2Cc2ccc(F)cc2)s1 was tested. Which survival did it give?
Answer: 0% (active)

Question: How did the survival turn out when CCOC(=O)C1CCN(C(c2cc3ccc(OC)cc3n3nnnc23)c2nnnn2C2CCCC2)CC1 (configuration not stated) was run?
Answer: 101%

Question: For Cc1ccc(CCNC(=O)Cn2nc(C)c3c(C)n(-c4ccc(C)cc4)nc3c2=O)cc1, which survival is on record?
Answer: 79%

Question: With COC(=O)c1cc(-c2ccc(Cl)cc2)c2c(=O)[nH]c(=O)n(C)c2n1 as the molecule, how does the survival read?
Answer: 92%

Question: Which survival does the source give for CCC(Sc1nc2nccnc2c(=O)n1Cc1ccc(OC)cc1)C(=O)NC1CCCCC1 (configuration not stated) here?
Answer: 104%

Question: Which survival does the source give for COc1ccc(Cl)cc1N/C=C(/C#N)c1nc2ccccc2n1C here?
Answer: 82%

Question: CC(C)N(C(=O)CSc1nnc(CSc2ncccn2)n1C)C(C)C was tested. Which survival did it give?
Answer: 58%

Question: With COc1ccc(C)cc1NC(=O)C(Cc1ccccc1)NS(=O)(=O)c1cccs1 (configuration not stated) as the molecule, how does the survival read?
Answer: 84%

Question: With Cc1nc2ccn(Cc3cccnc3)c(=O)c2cc1C(=O)NCc1ccc(Cl)cc1 as the molecule, how does the survival read?
Answer: 69%

Question: Which survival does the source give for CCN(CC)C(=O)c1sc2c(c1C)c(=O)n(-c1ccc(C)c(C)c1)c(=O)n2Cc1cc(=O)n2c(C)cccc2n1 here?
Answer: 49%

Question: For COC(=O)c1ccccc1NC(=O)CSc1n[nH]c(CC(C)C)n1, which survival is on record?
Answer: 47%

Question: For Cc1cccc(CCNC(=O)CCc2c(C)nc3c(c(C)nn3-c3ccccc3)c2C)c1, which survival is on record?
Answer: 48% (active)

Question: Cc1cc(C)c2oc(-c3ccc(NC(=O)c4cc(Br)ccc4Cl)cc3)nc2c1 was tested. Which survival did it give?
Answer: 89%

Question: With Cc1nc2ccccn2c(=O)c1NC(=O)c1cccc(F)c1 as the molecule, how does the survival read?
Answer: 71%

Question: COc1ccc(CNC(=O)CCc2c(C)nn(-c3ccc(N4CCCC4)nn3)c2C)c(OC)c1 was tested. Which survival did it give?
Answer: 75%

Question: How did the survival turn out when Cc1cccc(N2CCN(C(=O)c3cccc(-n4c(C)nc5cccnc54)c3)CC2)c1C was run?
Answer: 104%

Question: Which survival does the source give for O=C(CSc1nc2c([nH]c3ccccc32)c(=O)n1-c1ccc(F)cc1)NCc1ccco1 here?
Answer: 81%

Question: Cc1cccc(-c2nc3scc(CCNS(=O)(=O)c4ccc5c(c4)OCCO5)n3n2)c1 was tested. Which survival did it give?
Answer: 85%

Question: For CCN1CCN(c2ccc(NS(=O)(=O)c3c(C)nc4sccn4c3=O)cc2Cl)CC1, which survival is on record?
Answer: 108%

— PubChem BioAssay AID463173 (ICCB-Longwood Screening Facility, Harvard Medical School, 2010)
